Assay results taken from PubChem BioAssay (NCATS).
Inconclusive results are not listed. A call without a number means that no potency is given here. Active and inactive are the calls of the source. Calls come from the whole dose curve; tested in HEK293 reporter line.

assay: qHTS for Inhibitors of the Functional Ribonucleoprotein Complex (vRNP) of Lymphocytic Choriomeningitis Arenaviruses (LCMV): Viability assay - alamar blue signal for LCMV Primary Screen (AID 1347085); settings: alamar blue viability counter-screen, LCMV vRNP screen cells; series mostly up to 57.5 µM; note: nearly all actives have a fitted effect of over 80% in size
Potency is the fitted concentration of half-maximal effect.

Structure (SMILES) | Potency
CC(NCc1ccc2c(c1)nc(NC(=O)c1ccc(-c3cn[nH]c3)s1)n2CC(C)(C)O)C(C)(C)C (centres undefined) | 1.72 µM (active)
O=C(Nc1cccc(Cl)c1)Nc1ncc(CCNc2ncnc3ccsc23)s1 | inactive
CCc1cc(Nc2nccc(-c3c(-c4ccc(OC)c(C(=O)Nc5c(F)cccc5F)c4)nc4ccccn34)n2)c(OC)cc1N1CCC(N2CCN(S(C)(=O)=O)CC2)CC1 | 21.7 µM (active)
C[C@@H](N)C1CCC(C(=O)Nc2ccncc2)CC1 (some centres undefined) | 0.863 µM (active)
CN(C)C1CCN(C(=O)c2ccc(NC(=O)Nc3nc(N4CCOCC4)nc(N4CCOCC4)n3)cc2)CC1 | 0.0611 µM (active)
CC(=O)N[C@@H](CCC(N)=O)C(=O)O | inactive
NCCS | inactive
CC(=O)OCCN1C(=O)c2c(C)nc3ccc(S(=O)(=O)N4CCOCC4)cc3c2C1=O | inactive
O=C(Nc1cc(Cl)cc2c1[nH]c1cnccc12)c1cccnc1 | 24.3 µM (active)
COc1ccc(-c2ccc3c(N4CCOCC4)nc(N4C[C@@H](C)O[C@@H](C)C4)nc3n2)cc1CO | 1.09 µM (active)
Nc1ccccc1NC(=O)c1ccc(CNc2nccc(-c3cccnc3)n2)cc1 | 12.2 µM (active)
C=CC(=O)Nc1cccc(Oc2nc(Nc3ccc(N4CCN(C)CC4)cc3OC)ncc2Cl)c1 | 0.0485 µM (active)
CC(C)(C)c1cnc(CSc2cnc(NC(=O)C3CCNCC3)s2)o1 | 0.968 µM (active)
O=C(NC1CCNCC1)c1[nH]ncc1NC(=O)c1c(Cl)cccc1Cl | 0.968 µM (active)
CCn1cc(C(=O)O)c(=O)c2cc3c(cc21)OCO3 | inactive
C[C@@]12O[C@@H](C[C@]1(O)CO)n1c3ccccc3c3c4c(c5c6ccccc6n2c5c31)CNC4=O | 21.7 µM (active)
Cc1cccc(C#Cc2ccccc2)n1 | inactive
Cc1ccc(C(N)=O)cc1Nc1nccc(-c2cn(C(C)C)c3cnccc23)n1 | 21.7 µM (active)
CCCOC(=O)c1ccc(O)cc1 | inactive
O=C1CCCC2=C1C(c1[nH]ncc1Cl)N=C(Nc1nc3ccccc3o1)N2 (centres undefined) | inactive

Structure (SMILES) | Potency
O=C(O)[C@H](Cc1c[nH]c2ccccc12)N1C(=O)c2ccccc2C1=O | inactive
CC1(C)Cc2c(-c3ccccc3)c(-c3ccc(Cl)cc3)c(CC(=O)O)n2C1 | inactive
CCC[C@H](NC(=O)C(C#N)=Cc1cccc(Br)n1)c1ccccc1 | inactive
COc1cc(OC2CCN(C)CC2)ccc1Nc1ncc2c(n1)n(C1CCCC1)c(=O)n2C | 17.2 µM (active)
C[C@@H]1CN(c2c(F)c(N)c3c(=O)c(C(=O)O)cn(C4CC4)c3c2F)C[C@H](C)N1 | inactive
C1=CCOCc2cc(ccc2OCCN2CCCC2)Nc2nccc(n2)-c2cccc(c2)OCC1 | 24.3 µM (active)
C=CC(=O)Nc1cc2c(Nc3ccc(F)c(Cl)c3)ncnc2cc1C#CC(C)(C)N1CCN(C)CC1 | inactive
NC(=O)c1ccc(N(C(N)=O)c2c(F)cccc2F)nc1-c1ccc(F)cc1F | 17.2 µM (active)
Nc1nc2ccc([N+](=O)[O-])cc2s1 | inactive
CCC(C(=O)O)c1ccc(N2Cc3ccccc3C2=O)cc1 (centres undefined) | inactive
COc1ccc2cc(CCC(C)=O)ccc2c1 | inactive
COc1ccc2c(c1)CC[C@@H](CN(C)CC(=O)O)[C@H]2c1ccccc1 | 4.85 µM (active)
COc1ncnc(NS(=O)(=O)c2ccc(N)cc2)c1OC | inactive
CNC(=O)c1cc(Oc2ccc(NC(=O)Nc3cc(C(C)(C)C)nn3-c3ccc4ncccc4c3)c(F)c2)ccn1 | 24.3 µM (active)
C/C(=C1\CCOC(=O)S1)N(C=O)Cc1cnc(C)nc1N | inactive
CCOC(CN1C(=O)[C@](CC(=O)Nc2ccc(C)cc2)(NC(=O)Nc2ccc(C)cc2)c2ccccc21)OCC | inactive
O=C(C=Cc1ccc(/C=C/C(=O)Nc2ccc(C3=NCCN3)cc2)cc1)Nc1ccc(C2=NCCN2)cc1 | inactive
CCN(CC)CCOc1ccc(Nc2ncc3cc(-c4c(Cl)cccc4Cl)c(=O)n(C)c3n2)cc1 | 0.172 µM (active)
COc1cc2c(cc1OC)CC(=O)N(CCCN(C)C[C@H]1Cc3cc(OC)c(OC)cc31)CC2 | inactive
